Screening data from PubChem.
FBA Mtb inh – inhibits M. tuberculosis FBA enzyme | P9WQA3 | purified M. tuberculosis FBA, fluorescence read-out | inhibition, % at 1 µM | 360,000 compounds, 2.3% hits; in the data active = inhibition above about 27%
Target sequence (P9WQA3 whole entry, looked up): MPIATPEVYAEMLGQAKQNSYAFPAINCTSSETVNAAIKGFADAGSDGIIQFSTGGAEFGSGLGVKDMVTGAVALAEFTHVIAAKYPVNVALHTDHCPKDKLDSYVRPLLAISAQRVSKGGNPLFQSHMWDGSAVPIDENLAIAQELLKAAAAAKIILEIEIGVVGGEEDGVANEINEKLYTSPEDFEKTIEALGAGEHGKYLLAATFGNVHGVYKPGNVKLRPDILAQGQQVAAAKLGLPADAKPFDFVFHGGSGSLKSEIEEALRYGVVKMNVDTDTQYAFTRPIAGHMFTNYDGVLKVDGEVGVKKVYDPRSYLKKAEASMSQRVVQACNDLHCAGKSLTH
GDH-TPI counter – GDH-TPI coupled enzyme inhibition counter-screen; GDH-TPI coupled enzyme counterscreen, NADH absorbance; inhibition, % at 4.8 µM; 360,000 compounds, 1.2% hits; in the data active = inhibition above about 30%
Vc quorum ag – inducers of Vibrio cholerae quorum light production without autoinducers. V. cholerae BH1578 lux reporter, luminescence, 6 h. activation, % at 18.7 µM. 350,000 compounds, 0.16% hits. AID 588436; in the data active = activation mostly above about 9.7%, no sharp cut-off
BioA inh – BioA (M. tuberculosis) enzyme inhibition | purified M. tuberculosis BioA enzyme, plate reader | inhibition, % at 9.99 µM | 360,000 compounds, 0.096% hits; in the data active = inhibition above about 40%
Large screens that a line does not name were inactive. Most compounds without a hit are left out; they make up all but 3% or so of the library.

C[C@H](CO)N1C[C@H](C)[C@@H](CN(C)S(=O)(=O)c2cccs2)Oc2ccc(NS(=O)(=O)c3ccc(Cl)cc3)cc2C1=O	none (no result: FBA Mtb inh, GDH-TPI counter, Vc quorum ag)
COc1cc(/C=N/NC(=S)NCCN2CCOCC2)cc(OC)c1O	GDH-TPI counter 49.5
CC(C)NC(=O)Nc1ccc2c(c1)C(=O)N([C@@H](C)CO)C[C@H](C)[C@H](CN(C)S(=O)(=O)c1ccc(F)cc1)OCCCC[C@@H](C)O2	none (no result: FBA Mtb inh, GDH-TPI counter, Vc quorum ag)
COc1ccc(NC(=O)Nc2ccc3c(c2)[C@@H]2C[C@H](CC(=O)NCc4ccccn4)O[C@@H](CO)[C@@H]2O3)cc1	none (no result: FBA Mtb inh, GDH-TPI counter, Vc quorum ag)
O=C(COc1ccc([N+](=O)[O-])cc1)NCc1cccnc1	none (no result: BioA inh)
COc1cccc(-c2c(NC(=O)c3ccco3)oc3ccccc3c2=O)c1	none
CC(C)CC#Cc1ccc2c(c1)O[C@H](CN(C)C(=O)Cc1ccccc1)[C@H](C)CN([C@@H](C)CO)S2(=O)=O	none (no result: FBA Mtb inh, GDH-TPI counter, Vc quorum ag)
COc1ccc(C2/C(=C(/O)c3ccc(C)cc3)C(=O)C(=O)N2C)cc1 (configuration not stated)	GDH-TPI counter 32
CCOC(=O)C1=C(C)NC2=C(C(=O)CCC2)C1c1cccs1 (configuration not stated)	none
NC(=Nc1ccccc1)NC(=O)c1nc(Cl)c(N)nc1N	none
CCCNC(=O)N(C)C[C@H]1Oc2ncc(-c3ccc(F)cc3)cc2C(=O)N([C@@H](C)CO)C[C@@H]1C	none (no result: FBA Mtb inh, GDH-TPI counter, Vc quorum ag)
Cc1noc(C)c1S(=O)(=O)N(C)C[C@H]1OCCCC[C@@H](C)Oc2ccc(NC(=O)C3CCCCC3)cc2C(=O)N([C@@H](C)CO)C[C@@H]1C	none (no result: FBA Mtb inh, GDH-TPI counter, Vc quorum ag)
Cn1c(=O)c2cc(NC(=S)NC3CCCCC3)ccc2n1Cc1cccc(C(F)(F)F)c1	none
COc1cccc(-c2cc3nc(-c4ccccc4)cc(=O)n3[nH]2)c1	FBA Mtb inh 84.5
Cc1ccc(S(=O)(=O)N(C)C[C@H]2OCCCC[C@H](C)Oc3ccc(NC(=O)NC4CCCCC4)cc3C(=O)N([C@H](C)CO)C[C@H]2C)cc1	none (no result: FBA Mtb inh, GDH-TPI counter, Vc quorum ag)
COc1ccc(/C=N/NS(=O)(=O)c2ccc(C)cc2)cc1OC(=O)c1ccccc1	FBA Mtb inh 128
CCN(CC)c1ccc(C=Nc2ccc(N(C)C)cc2)c(O)c1	GDH-TPI counter 54.0 (no result: BioA inh)
O=C(C[C@@H]1CC[C@H](NC(=O)C2CC2)[C@@H](CO)O1)NCc1ccccc1Cl	none (no result: FBA Mtb inh, GDH-TPI counter, Vc quorum ag)
CCS(=O)(=O)c1ccc(C=NNc2nc3ccccc3o2)cc1	GDH-TPI counter 37.0 (no result: Vc quorum ag, BioA inh)
N#C/C(=C/c1cn(-c2ccccc2)nc1-c1cccc(S(=O)(=O)N2CCOCC2)c1)C(=O)NCc1ccco1	none (no result: BioA inh)
OCc1ccccc1-c1cccc2nccn12	none
C=CC(=O)N1C/C(=C/c2ccccc2)C(=O)/C(=C\c2ccccc2)C1	GDH-TPI counter 32 (no result: BioA inh)
CCC(C)C(NS(=O)(=O)c1ccc(C)cc1)C(=O)Oc1ccc2c3c(c(=O)oc2c1)CCC3 (configuration not stated)	FBA Mtb inh 36.8
C[C@H](CO)N1C[C@H](C)[C@@H](CN(C)C(=O)Nc2cccc3ccccc23)Oc2ccc(NC(=O)Nc3ccc4c(c3)OCO4)cc2CC1=O	none (no result: FBA Mtb inh, GDH-TPI counter, Vc quorum ag)
C#Cc1ccc(C(=O)Nc2cc(C(N)=O)ccc2N2CCOCC2)cc1	GDH-TPI counter 32.3
Cc1noc(C)c1NC(=O)N[C@H]1CC[C@@H](CC(=O)N2CCN(C)CC2)O[C@H]1CO	none (no result: FBA Mtb inh, GDH-TPI counter, Vc quorum ag)
COc1cc(NC(=O)c2cc(=O)[nH]c3ccc(S(=O)(=O)N4CCOCC4)cc23)cc(OC)c1	none
COc1ccc(/C=C(\NC(=O)c2ccco2)C(=O)Nc2ccc(C(C)=O)cc2)cc1	GDH-TPI counter 33
O=C(CSc1nc2ccccc2c(=O)[nH]1)Nc1ccc([N+](=O)[O-])cc1	GDH-TPI counter 38.4
COCCN1Cc2cc(=O)n3c([nH]c4ccccc43)c2C1=N	FBA Mtb inh active
COC(=O)Cc1c(C)c2ccc(OCC(=O)N3CCCC(C)C3)c(C)c2oc1=O (configuration not stated)	FBA Mtb inh 120
COc1ccc(C=NNC(=S)Nc2ccc(F)cc2)cc1OC	GDH-TPI counter 69.3
C[C@@H]1CCCCO[C@@H](CN(C)C(=O)C2CCCCC2)[C@@H](C)CN([C@H](C)CO)C(=O)c2cc(NC(=O)Nc3ccc(C(F)(F)F)cc3)ccc2O1	none (no result: FBA Mtb inh, GDH-TPI counter, Vc quorum ag)
Cc1nc2sc(-c3ccccc3)cc2c(=O)n1N	GDH-TPI counter 47
O=C(C[C@H]1CC[C@H](NS(=O)(=O)c2ccc(F)cc2)[C@H](CO)O1)NC1CCCCC1	none (no result: FBA Mtb inh, GDH-TPI counter, Vc quorum ag)
CN(c1ccccc1)c1ccc(/C=N/N2CCOCC2)cc1	GDH-TPI counter 30.9
CCCNC(=O)C[C@H]1C[C@@H]2c3cc(NC(=O)C4CCC4)ccc3O[C@@H]2[C@H](CO)O1	none (no result: FBA Mtb inh, GDH-TPI counter, Vc quorum ag)
O=C(Nc1ccc(F)cc1)N1C[C@@H]2[C@H](c3ccccc31)[C@@H](CO)N2C(=O)c1ccccc1F	none (no result: FBA Mtb inh, GDH-TPI counter, Vc quorum ag)
Cc1nc(C(=O)NCCCO)cc2c1[nH]c1ccccc12	none (no result: BioA inh)
O=C(O)c1ccc(/C=C(\c2nc3ccccc3[nH]2)c2nc3ccccc3s2)cc1	GDH-TPI counter 65
Cn1c(=O)c2cc(NC(=O)OCCF)ccc2n1Cc1cccc(C(F)(F)F)c1	FBA Mtb inh 183.1
COc1cc(OC)cc(-c2c(C#Cc3ccsc3)c3cc(-c4ccc(OC)c(OC)c4)ccc3n2C)c1	GDH-TPI counter 44
COc1ccccc1CNC(=O)c1cnc2ccccn2c1=O	none (no result: Vc quorum ag)
Cc1c(CC(=O)N2CCC(C(N)=O)CC2)c(=O)oc2cc3c(cc12)CCC1(CCCCC1)O3	FBA Mtb inh active
N#CCc1ccc(-c2cccc3nccn23)cc1	FBA Mtb inh active
CC/C(=N/NC(=O)c1ccccc1O)c1c(C)[nH]n(-c2ccccc2)c1=O	GDH-TPI counter 31
Cc1ccc(C(=O)N/C(=C\c2cccs2)c2nc3ccccc3[nH]2)cc1	GDH-TPI counter 43.5 (no result: BioA inh)
COc1ccc(OC)c(C2C(C(C)=O)=C(O)C(=O)N2c2ccc(F)cc2)c1 (configuration not stated)	GDH-TPI counter 37
Cc1cccc(NC(=O)c2cnc3sccn3c2=O)n1	GDH-TPI counter 33
O=C(CSc1nnc(CNC(=O)c2cccs2)o1)NCC1CCCO1 (configuration not stated)	none (no result: BioA inh)
COc1ccc(-c2nc(C#N)c(N3CCc4ccccc4C3)o2)cc1OC	FBA Mtb inh 150, GDH-TPI counter 41
CCc1ccc(-c2cc(C)no2)cc1S(=O)(=O)Nc1ccccn1	none
Cc1ccc(S(=O)(=O)c2c(C)cc(-c3ccccc3)[nH]c2=O)cc1	FBA Mtb inh 81
CO[C@@H]1CN(C)C(=O)c2cc(NC(C)=O)ccc2OC[C@H](C)N(C(=O)c2cnccn2)C[C@H]1C	none (no result: FBA Mtb inh, GDH-TPI counter, Vc quorum ag)
CCOC(=O)c1sc2nc(CC(=O)OC)nc(NCC(=O)OC)c2c1C	FBA Mtb inh 125.9
CCOC(=O)C(=CNc1ccc(Oc2cccnc2)nc1)C(=O)OCC	GDH-TPI counter 36 (no result: BioA inh)
COc1cc2c(cc1OC)C(C)=NCC2	FBA Mtb inh active
CCc1cc(C(=O)Cc2nc3ccccc3[nH]2)c(O)cc1O	GDH-TPI counter 39
